Data taken from PubChem BioAssay AID588590 (National Center for Advancing Translational Sciences (NCATS), 2011).
Where “and” joins values, the source holds several entries; their conditions need not be identical. Equal entries are not always repeated. Out of some 390,000 compounds screened, about 4,000 (1%) were called active. Inconclusive results (about 7%) are left out. Calls follow the shape of the dose curve; as a rule, active = well fitted inhibition curve with a large enough effect; inconclusive = small, poorly fitted or top-dose-only effect, or another doubt; inactive = no such curve, though single readings can be large or run the other way. Many of the other results were omitted from the sample, so actives are more common in it than they were.

Each compound was assayed against DNA polymerase iota (Homo sapiens) (UniProt Q9UNA4) (assay: qHTS for Inhibitors of Polymerase Iota). Details: Pol iota fluorescent replication assay, 10 min; series mostly up to 115 µM; activity, negative = inhibition: at the top concentration.
Chain of DNA polymerase iota (Homo sapiens) (Q9UNA4 whole entry, looked up): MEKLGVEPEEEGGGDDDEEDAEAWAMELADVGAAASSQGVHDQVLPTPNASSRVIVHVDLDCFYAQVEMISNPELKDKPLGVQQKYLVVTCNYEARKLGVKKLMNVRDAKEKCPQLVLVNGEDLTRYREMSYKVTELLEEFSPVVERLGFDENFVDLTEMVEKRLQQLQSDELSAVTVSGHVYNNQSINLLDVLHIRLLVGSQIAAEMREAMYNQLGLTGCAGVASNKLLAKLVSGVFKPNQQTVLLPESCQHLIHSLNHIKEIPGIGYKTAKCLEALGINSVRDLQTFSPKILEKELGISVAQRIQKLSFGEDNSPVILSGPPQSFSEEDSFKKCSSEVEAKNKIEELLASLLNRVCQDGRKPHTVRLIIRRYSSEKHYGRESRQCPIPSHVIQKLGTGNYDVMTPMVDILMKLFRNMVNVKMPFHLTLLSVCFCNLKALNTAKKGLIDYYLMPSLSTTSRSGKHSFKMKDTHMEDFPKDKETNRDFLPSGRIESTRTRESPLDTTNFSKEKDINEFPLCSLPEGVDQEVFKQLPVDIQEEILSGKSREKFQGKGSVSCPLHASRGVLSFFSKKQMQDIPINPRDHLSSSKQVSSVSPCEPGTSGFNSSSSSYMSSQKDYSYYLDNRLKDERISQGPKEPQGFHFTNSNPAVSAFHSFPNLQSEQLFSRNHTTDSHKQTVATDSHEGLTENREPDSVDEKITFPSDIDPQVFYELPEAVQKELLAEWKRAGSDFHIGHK
Summary of the method: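 Fluorescent replication assay read twice, at 0 min and 10 min after adding 50 nM (final) substrate. Enzyme (10 nM) and compounds were first incubated 15 min at room temperature; enzyme-free buffer wells were negative controls.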
Potency is read from the fitted curve at half-maximal effect.

activity, negative = inhibition, inactive:
Cc1c(C)n(Cc2ccc(Cl)cc2)c2ccc(C(=O)N3CCN(c4ccccc4F)CC3)cc12 -14.6%, COc1ccc(-c2nc(S(=O)(=O)c3ccccc3)c(N3CCCCC3)o2)cc1 8.68%, COc1ccc(N2C(=O)CC(Nc3ccc(F)cc3)C2=O)c([N+](=O)[O-])c1 (stereo not drawn) 135%, Cc1cc(C=O)c(C)n1-c1ccc(NC2CCCCC2)c([N+](=O)[O-])c1 -6.87%, COc1ccc(-c2cc(C(=O)NCc3cc(OC)c(OC)c(OC)c3)[nH]n2)cc1 10.4%, COc1ccc(Cl)cc1S(=O)(=O)N1CCN(CC(=O)C(C)(C)C)CC1 -2.4%, CCN(CC)C(=O)CSc1nc2ccsc2c(=O)n1Cc1ccccc1Cl -9.3%, COc1ccc(OC)c2sc(N3CCN(C(=O)C4COc5ccccc5O4)CC3)nc12 (stereo not drawn) 11.7%, Cc1ccc(-c2nc3ccccn3c2Nc2ccc(F)cc2)o1 21.9%, COc1cc(-c2noc(-c3ccc(N4CCCC4)c([N+](=O)[O-])c3)n2)cc(OC)c1OC 13.9%, CN1CCN(/N=C2/C(=O)Nc3ccc([N+](=O)[O-])cc32)CC1 -5.18%, CCNC(=O)c1sccc1-n1cccc1 -2.91%, COc1cccc(Cn2c(SCc3ccc(C(=O)N4CCCCC4)cc3)nc3ccncc32)c1 3.02%, N#Cc1ccsc1NC(=O)CN1CCN(S(=O)(=O)c2cc(Cl)ccc2Cl)CC1 -9.21%, CCC(=O)N1CCc2cc(Br)cc(S(=O)(=O)CCC(=O)NCCc3ccc(OC)c(OC)c3)c21 14.3%, COc1cc(Nc2nc(-c3ccc(OC)c(OC)c3)nc3ccccc23)cc(OC)c1 6.46%, CC1CCN(c2nc3ccc(C(=O)N4CCN(c5ccccc5)CC4)cc3s2)CC1 -4.14%, CCc1ccc2ncc3c(-c4ccc(C)cc4)nn(CC(=O)NCc4ccccc4)c3c2c1 -9.65%, Oc1ccccc1-c1nc2ccc(Cl)cn2c1Nc1ccc2c(c1)OCCO2 15.2%, COc1cc2c(cc1OC)C(COc1ccc(F)cc1)N(C(=O)c1ccccc1F)CC2 (stereo not drawn) 3.48%, CCOC(=O)N1CCC(C(N)=O)CC1 10.7%, Cc1ccc2nc(COc3cccc(NC(=O)Nc4ccc(C)c(Cl)c4)c3)cc(=O)n2c1 15.8%, CCOC(=O)N1CCC(N2Cc3cccc(C(=O)Nc4c(C)cccc4CC)c3C2=O)CC1 19.9%, CC1=C(C(=O)OCc2ccc(C)cc2)C(c2ccccc2Cl)CC(=O)N1 (stereo not drawn) 0.135%, CCCCC(CCCC)c1ccc(C=Nc2ccc(/C=C/c3ccnc4ccccc34)cc2)cc1 -7.99%, Cc1ccc(S(=O)(=O)c2nc(-c3ccco3)oc2SCC(=O)Nc2ccc(F)cc2)cc1 -29.2%, CCOc1ccccc1CNC(=O)c1ccc(-n2c(C)cc3c2CCC(C)C3)cc1 (stereo not drawn) 1.98%, CCOc1ccc(N=C2SC(C(=O)O)CC(=O)N2C)cc1 (stereo not drawn) 16.4%, O=C(CCS(=O)(=O)c1ccc(Br)cc1)NCCc1ccc(Cl)cc1 -25.8%, COc1ccc(CNC(=O)Cc2coc3ccc(C(C)C)cc23)cc1 -11.3%, Cc1nn(-c2nc(-c3ccccc3)cc(C(F)(F)F)n2)c(C)c1Cl 3.75%, Cc1ccc2ncc(C(=O)Nc3ccc(OC(F)(F)F)cc3)c(=O)n2c1 -26.3%, CCOc1cc(C(=O)NCCc2csc3nc(-c4ccc(C)cc4)nn23)cc(OCC)c1OCC 22.5%, CCSc1nnc2c(n1)OC(c1ccc(OCC(=O)O)cc1)Nc1ccccc1-2 (stereo not drawn) -9.22%, Clc1cccc[n+]1CCCC[n+]1ccccc1Cl 3.89%, Cc1c(NC(=O)Nc2ccc(F)c(Cl)c2)c(=O)n(-c2ccccc2)n1C 6.61%, COc1ccc(/C=C/C(=O)NC(=S)N2CCCC(C(N)=O)C2)cc1 (stereo not drawn) -20.3%, COc1ccc(N=C2SC(C(=O)Nc3ccc(F)cc3)CC(=O)N2C)cc1 (stereo not drawn) 95.7%, COc1ccccc1CCNC(=O)c1cccn1-c1nnc(N2CCCCC2)s1 3.68%, CCN(CCCNC(=O)c1cc2cc3cc(OC)ccc3nc2s1)c1ccccc1 39.3%, CCc1nnc(NC(=O)c2ccc(S(=O)(=O)NC3CCCCC3)cc2)s1 4.68%, COc1ccc(Cn2c(=O)n(-c3ccccc3C)c(=O)c3c4c(sc32)CN(C(C)=O)CC4)cc1 26.2%, CCC(C)(C)NC(=O)c1cc([N+](=O)[O-])ccc1N1CCCCC1 12%, COc1ccc(-c2cn3nc(N4CCCC(C(=O)NCCCOC(C)C)C4)sc3n2)cc1 (stereo not drawn) 23.1%, CN(C(=O)CSc1nnc(NC(=O)Nc2ccccc2)s1)c1ccccc1 8.04%, CCN(CCCNC(=O)c1cc(Nc2ccc(OC)cc2)nc2ccccc12)c1cccc(C)c1 17.7%, CC(=O)Nc1ccc(S(=O)(=O)NC2(C(F)(F)F)C(=O)Nc3c2c(=O)[nH]c(=O)n3Cc2ccccc2)cc1 (stereo not drawn) 13%, CCOc1ccc(Nc2c(S(=O)(=O)c3ccccc3)cnc3ccccc23)cc1 -5.3%, CC(C)(C)OC(=O)N(Cc1ccco1)S(=O)(=O)c1ccccc1Br 4.06%, Cc1ccc(NC(=O)CSc2nc3c(c(=O)[nH]2)CN(Cc2ccc4c(c2)OCO4)CC3)cc1C 93.1%, Fc1ccc(-c2ccc(-c3nn4c(-c5ccco5)nnc4s3)o2)cc1 -5.94%, Cc1ccccc1Nc1nn2c(=O)c3ccc(C(=O)NCCc4ccc(Cl)cc4)cc3nc2s1 13.4%, COc1ccccc1N1CCN(c2ncnc3onc(-c4cccc(Cl)c4)c23)CC1 27.2%, Cc1ccc(-c2ccc(CCC(=O)O)n2-c2ccc(C(N)=O)cc2)cc1 3.26%, CN1CCN(/[N+]([O-])=N/Oc2ccc([N+](=O)[O-])cc2[N+](=O)[O-])CC1 22.3%, Cc1cc(/C=N/NC(=O)CC2(C)OCCO2)c(C)n1-c1ccc(Cl)c(Cl)c1 3.54%, COc1ccccc1-c1noc(CSc2nnc(-c3ccccc3)n2-c2ccc(C)c(C)c2)n1 13.3%, CN(C(=O)CN1C(=O)/C(=C/c2ccc(Cl)cc2)SC1=S)C1CCS(=O)(=O)C1 (stereo not drawn) -7.32%, COc1ccc(C)cc1NC(=O)CCc1c(C)nn(-c2ccc(N3CCOCC3)nn2)c1C 2.12%, Cc1ccc(C(=O)N2CCc3cc(CNC(=O)c4ccc(Br)cc4)ccc32)cc1 14%, COc1cc(OC)c(/C=C/c2ccnc3ccccc23)c(OC)c1 6.37%, Cc1ccccc1N/N=C/c1ccc(N2CCOCC2)cc1 -12.5%, CCCCOc1ccc(C(=O)NO)cc1 20.2%, COC(=O)c1scc(-c2ccccc2)c1S(=O)(=O)Nc1ccccc1 2.13%, CCOc1ccc(NC(=O)COc2ccc(C(=O)N3CCC(C(N)=O)CC3)cc2OC)cc1 24.4%, Cc1ccc(CSc2nc3ccsc3c(=O)n2CCC(C)C)cc1 10.2%, O=C(COc1ccc(Cl)cc1)N1CCN(S(=O)(=O)c2ccc(Cl)cc2)CC1 0.841%, COc1cc(O)c2c(=O)c3c(O)c(O)ccc3oc2c1OC -4.12%, Cc1ccc(CN(C(=O)COc2ccc(Cl)cc2C)C2CCS(=O)(=O)C2)o1 (stereo not drawn) -3.04%, COc1ccc(CN(C)C(=O)c2cc(-c3ccc(C)cc3C)nc3ccccc23)c(OC)c1OC 33.1%, O=C(Nc1ccccc1C(F)(F)F)c1nc(S(=O)(=O)Cc2ccccc2F)ncc1Cl -5.98%, O=C(Cn1c(=O)nc(-c2ccccc2)c2cc(Cl)ccc21)NCc1ccc(Cl)cc1 12.4%, COc1ccc(CCNC(=O)Cn2c(=O)cc(C(F)(F)F)c3c(C)nn(C)c32)c(OC)c1 -7.16%, C/C=C/NNC(=O)Cc1ccc(OC)cc1 11.8%, Cc1cccc(N(C(=O)c2sc(C)nc2C)C(C(=O)NCC2CCCO2)c2ccccc2)c1 (stereo not drawn) 159%, CCn1cc(C(=O)N(C)Cc2ccccc2)c(=O)c2cc(S(=O)(=O)N3CCCCCC3)ccc21 15.7%, OC[C@H]1O[C@@H](n2cnc3c(N[C@H]4CC5CCC4C5)ncnc32)[C@H](O)[C@@H]1O (stereo partly drawn) -2.71% [at 58.9 µM]

Potency, active:
N#Cc1ccc[n+](CC(=O)c2ccc(O)c(O)c2)c1 0.891 µM, Cc1nnc(SCC(=O)Nc2ccc(S(=O)(=O)Nc3ccc(Cl)nn3)cc2)s1 28.2 µM, Cc1cc(=O)n2[nH]c(-c3sccc3-n3c(C)ccc3C)cc2n1 20 µM, CCc1ccc2nc3sc(C(=O)Nc4nnc(CC)s4)c(N)c3cc2c1 22.4 µM, CCCOc1ccc(Cn2c(O)cc(=O)[nH]c2=O)cc1 22.4 µM, C=C(C)C(=O)Nc1cccc(C2=NOC3(C2)C[C@H](C(N)=O)N(C(=O)C(c2ccccc2)c2ccccc2)C3)c1 (stereo partly drawn) 31.6 µM, CON(C)S(=O)(=O)c1ccc2c(c1)NC(=O)C1CCCN21 (stereo not drawn) 22.4 µM, Cc1c(CC(=O)N2CCN(C(=O)C3COc4ccccc4O3)CC2)c(=O)oc2c(O)c(O)ccc12 (stereo not drawn) 3.16 µM, O=C(CCNC(=O)c1ccccc1)NN=Cc1ccc(Br)o1 35.5 µM, CCOc1ccccc1CNC(=O)Nc1cn(CC(C)C)c(=O)c2ccccc12 39.8 µM, CC(=O)c1ccc(S(=O)(=O)N2CCN(C(=O)/C=C/c3ccc4ccccc4n3)CC2)cc1 44.7 µM, O=C(NCCc1ccco1)c1ccc(OCc2cn3ccccc3n2)cc1 44.7 µM, CC(=O)Nc1c2c(nn1-c1cccc(C)c1)CSC2 50.1 µM, Cn1cccc1/C=C1\SC(=O)N(CC(=O)Nc2ccc(F)cc2)C1=O 79.4 µM, COc1ccc2[nH]c3c(C)c4cc[n+](C)cc4c(C)c3c2c1 12.6 µM, O=C(CCl)Nc1ccc(Sc2ccc(NC(=O)CCl)cc2)cc1 39.8 µM, CO/N=C(\C(=O)N[C@@H]1C(=O)N2C(C(=O)O)=C(COC(C)=O)CS[C@H]12)c1csc(N)n1 (stereo in doubt) 20 µM and 17.8 µM and 11.2 µM, C=CCC1=C/C(=C\c2c(N)n3nc(CC(=O)N4CCOCC4)sc3nc2=O)C=C(OC)C1=O 22.4 µM, CC(C)(C)c1ccc(C(=O)C[N+]2(C)CCCc3ccccc32)cc1 (stereo not drawn) 79.4 µM, NNc1cccc(C=Cc2ccccc2)cc1=O 25.1 µM, COc1ccccc1NC(=O)CN1C(=O)c2ccccc2Sc2ccc(C(=O)N3CCCC3)cc21 79.4 µM
